In PubChem BioAssay (NCI):
The panel holds about 79,000 compounds, 15% with a hit somewhere; the sample as a whole holds those more often. Calls of active or inactive are those of the source. No stated cut-off is given here; in the data, active means growth inhibition above about 70%; inactive means the rest.

Tests used:
[1] = NCI Yeast Anticancer Drug Screen. Data for the rad50 strain (AID 155);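 further: 0% = growth of vehicle-only cultures of the same strain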; conditions: S. cerevisiae rad50 strain growth inhibition, active compounds read high
Summary of the method: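 Growth of the mutant yeast was measured after compound exposure and referenced to vehicle-treated cultures.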

[2] = NCI Yeast Anticancer Drug Screen. Data for the mec2-1 strain (AID 157); conditions: S. cerevisiae mec2-1 strain, active compounds read high
Summary of the method: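 Strain: mec2-1 (DNA repair/cell cycle alteration). Compound exposure, then growth measured; inhibition expressed relative to vehicle.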

[3] = NCI Yeast Anticancer Drug Screen. Data for the sgs1 mgt1 strain (AID 161);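 further: 0% = growth of cultures given vehicle only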; conditions: S. cerevisiae sgs1 mgt1 strain, active compounds read high
Summary of the method: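 Inhibition of yeast growth, normalised to vehicle-treated controls, is reported for a strain bearing genetic alterations in DNA damage repair.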

[4] = NCI Yeast Anticancer Drug Screen. Data for the cln2 rad14 strain (AID 165);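 further: 0% = growth equal to vehicle treated cultures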; conditions: S. cerevisiae cln2 rad14 strain, active compounds read high
Summary of the method: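 Compounds are applied to the cln2 rad14 yeast strain, and growth is then compared with that of vehicle-treated cultures to give inhibition.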

[5] = NCI Yeast Anticancer Drug Screen. Data for the bub3 strain (AID 167); conditions: S. cerevisiae bub3 mutant strain, active compounds read high
Summary of the method: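 Whole-cell yeast assay. The mutant strain was incubated with compounds, and growth inhibition was determined by comparison with vehicle-treated cells.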

[6] = NCI Yeast Anticancer Drug Screen. Data for the mlh1 rad18 strain (AID 175); conditions: S. cerevisiae mlh1 rad18 strain growth inhibition, active compounds read high
Summary of the method: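 Read-out is yeast growth inhibition, calculated against vehicle-only controls. The compound was applied to a strain engineered with DNA damage repair alterations.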

[7] = at 5.0 µM (retest, dose inferred, filed as 0.5)
[8] = at 50.0 µM (retest, dose inferred, filed as 5.0)

Measured: growth inhibition

COc1ccc2nc3cc(Cl)ccc3c(Nc3ccc(O)c(CNCCO)c3)c2c1
active: [1]; at 50.0 µM 88.9% | [3]; at 50.0 µM 81%
inactive: [1]; [7] -27% | [1]; [8] 63% | [2]; [7] -1% | [2]; [8] -6% | [2]; at 50.0 µM 31.9% | [3]; [7] -5% | [3]; [8] 44% | [4]; [7] -2% | [4]; [8] -11% | [4]; at 50.0 µM 17.2% | [5]; [7] 0% | [5]; [8] -4% | [5]; at 50.0 µM -7.15% | [6]; [7] -9% | [6]; [8] 12% | [6]; at 50.0 µM 29.6%

CN(C)/N=C(/CC(O)(C(F)(F)F)C(F)(F)F)c1ccc([N+](=O)[O-])cc1
inactive: [1]; [7] 25% | [1]; [8] 20% | [1]; at 50.0 µM -4.65% | [2]; [7] 19% | [2]; [8] 11% | [2]; at 50.0 µM -8.95% | [3]; [7] 19% | [3]; [8] 22% | [3]; at 50.0 µM 35.6% | [4]; [7] 12% | [4]; [8] 12% | [4]; at 50.0 µM -18.6% | [5]; [7] 15% | [5]; [8] 7% | [5]; at 50.0 µM -12.9% | [6]; [7] 25% | [6]; [8] 21% | [6]; at 50.0 µM -16.4%

O=C1Nc2ccccc2/C1=C/c1ccc(Cl)c(Cl)c1
active: [1]; [8] 71% | [1]; at 50.0 µM 78.3% | [2]; [8] 89% | [2]; at 50.0 µM 80.3% | [3]; [8] 73% | [4]; [8] 94% | [4]; at 50.0 µM 74.1% | [5]; [8] 94% | [5]; at 50.0 µM 74.7% | [6]; [8] 89% | [6]; at 50.0 µM 78%
inactive: [1]; [7] -1% | [2]; [7] -8% | [3]; [7] -4% | [3]; at 50.0 µM 65.5% | [4]; [7] 20% | [5]; [7] -10% | [6]; [7] 5%

C[n+]1c(-c2ccc(/C=N/NC(=O)C(=O)N/N=C/c3ccc(-c4cn5ccccc5[n+]4C)cc3)cc2)cn2ccccc21
active: [1]; [8] 95% | [1]; at 50.0 µM 89.8% | [2]; [8] 97% | [2]; at 50.0 µM 92.1% | [3]; [8] 98% | [3]; at 50.0 µM 88.6% | [4]; [8] 91% | [4]; at 50.0 µM 84.7% | [5]; [8] 98% | [5]; at 50.0 µM 91% | [6]; [7] 70% | [6]; [8] 98% | [6]; at 50.0 µM 89.5%
inactive: [1]; [7] 59% | [2]; [7] 63% | [3]; [7] 69% | [4]; [7] 28% | [5]; [7] 64%

O=C(NNc1nc(-c2ccccc2)cs1)Nc1ccccc1
inactive: [1]; [7] 30% | [1]; [8] 54% | [2]; [7] 19% | [2]; [8] 44% | [4]; at 50.0 µM 23.6% | [6]; [7] 48% | [6]; [8] 66%
active: [1]; at 50.0 µM 77.2% | [2]; at 50.0 µM 90.1% | [3]; [7] 99% | [3]; [8] 98% | [3]; at 50.0 µM 88.5% | [4]; [7] 98% | [4]; [8] 97% | [5]; [7] 99% | [5]; [8] 97% | [5]; at 50.0 µM 83.8% | [6]; at 50.0 µM 75.1%

CCCCCCCCCC(=O)NN=C(C)C
inactive: [1]; [7] -129% | [1]; [8] 54% | [2]; [7] -49% | [2]; [8] 45% | [3]; [7] -59% | [3]; at 50.0 µM -2.75% | [4]; [7] -67% | [5]; [7] -72% | [5]; [8] 41% | [6]; [7] -131% | [6]; [8] 46%
active: [1]; at 50.0 µM 93.1% | [2]; at 50.0 µM 83.2% | [3]; [8] 75% | [4]; [8] 81% | [4]; at 50.0 µM 88.2% | [5]; at 50.0 µM 88% | [6]; at 50.0 µM 90.8%

C[N+](C)=c1ccc2nc3c(cc(NCCCNc4cc5oc6cc(=[N+](C)C)ccc-6nc5c5ccccc45)c4ccccc43)oc-2c1
inactive: [1]; [7] -28% | [2]; [7] -7% | [2]; at 50.0 µM 51% | [3]; [7] -15% | [3]; at 50.0 µM 67.5% | [4]; [7] -29% | [4]; [8] 53% | [4]; at 50.0 µM 39.5% | [5]; [7] -18% | [5]; at 50.0 µM 64% | [6]; [7] -15% | [6]; at 50.0 µM 65.1%
active: [1]; [8] 79% | [1]; at 50.0 µM 75.8% | [2]; [8] 80% | [3]; [8] 70% | [5]; [8] 72% | [6]; [8] 74%

CC(C)(CN1CCCCC1)C(=O)/C=C/c1ccc(Cl)c(Cl)c1
active: [1]; [8] 97% | [1]; at 50.0 µM 93.3% | [2]; [8] 98% | [2]; at 50.0 µM 94.7% | [3]; [8] 96% | [3]; at 50.0 µM 93.2% | [4]; [8] 96% | [4]; at 50.0 µM 91.8% | [5]; [8] 96% | [5]; at 50.0 µM 92.9% | [6]; [8] 97% | [6]; at 50.0 µM 92.7%
inactive: [1]; [7] 60% | [2]; [7] 27% | [3]; [7] 31% | [4]; [7] 28% | [5]; [7] 47% | [6]; [7] 52%

O=C1NC(c2cccc3ccccc23)Nc2ccc(Cl)cc21 (stereo not given)
inactive: [1]; [7] 18% | [2]; [7] 10% | [3]; [7] 5% | [4]; [7] 12% | [4]; at 50.0 µM 56.3% | [5]; [7] 1% | [6]; [7] 20%
active: [1]; [8] 95% | [1]; at 50.0 µM 74% | [2]; [8] 96% | [2]; at 50.0 µM 84.8% | [3]; [8] 97% | [3]; at 50.0 µM 83% | [4]; [8] 85% | [5]; [8] 96% | [5]; at 50.0 µM 80.6% | [6]; [8] 94% | [6]; at 50.0 µM 77.2%

C/C(CCSCc1ccccc1)=N/NC(N)=S
active: [3]; [8] 78% | [6]; [8] 76%
inactive: [1]; [7] 6% | [1]; [8] 44% | [1]; at 50.0 µM 41.8% | [2]; [7] 4% | [2]; [8] 65% | [2]; at 50.0 µM 55.9% | [3]; [7] 6% | [3]; at 50.0 µM 63.9% | [4]; [7] -5% | [4]; [8] 45% | [4]; at 50.0 µM 33.2% | [5]; [7] -1% | [5]; [8] 65% | [5]; at 50.0 µM 54.1% | [6]; [7] 7% | [6]; at 50.0 µM 66.7%
